Measurements from PubChem BioAssay (Tox21).
Results filed as inconclusive are left out. The source made the active and inactive calls. Calls come from the whole dose curve; as a rule, active = well fitted curve in the direction sought with a large enough effect in the repeat runs; inconclusive = weak or mixed curves; inactive = no such curve, though single readings can be large; an effect the other way counts as inactive or inconclusive.

Assays:
[1] = qHTS RealTime-Glo MT Cell Viability Assay in HepG2 cells - 24 hour (AID 1224867); note: nearly all actives have a fitted effect of over 50% in size
In short: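 Viability was tracked continuously by NanoLuc luminescence from prosubstrate reduced by living HepG2 cells, at successive time points over 40 h of compound exposure. Cells with reagent were preincubated 5 h at 37 °C before compound addition.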

[2] = qHTS RealTime-Glo MT Cell Viability Assay in HEK293 cells - 32 hour (AID 1224868); note: top concentration of the series differs between compounds; nearly all actives have a fitted effect of over 50% in size
In short: (§1)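 Viability tracked continuously by luminescence as live cells reduce a prosubstrate for NanoLuc; HEK293 cells preincubated 5 h, compound-treated at 37 C, and read at 0, 8, 16, 24, 32 and 40 h.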

[3] = A CellTox Green Cytotoxicity Assay to monitor cytotoxicity in HEK293 cells - 0 hour (AID 1224869); note: nearly all actives have a fitted effect of over 50% in size
In short: (§2)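 Cells (HEK293, 600/well) and dye reagent are dispensed together. After 5 h at 37 C, 23 nL compound is pinned in. Plates stay at 37 C for 40 h with fluorescence read at 0h, 8h, 16h, 24h, 32h and 40h.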

[4] = qHTS RealTime-Glo MT Cell Viability Assay in HepG2 cells - 40 hour (AID 1224870); note: nearly all actives have a fitted effect of over 50% in size
In short: (§3)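 Real-time viability: cells seeded at 600 per well together with NanoLuc and cell-permeant prosubstrate, compounds added after 5 h incubation. Luminescence tracked at 0, 8, 16, 24, 32 and 40 h of exposure.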

[5] = qHTS RealTime-Glo MT Cell Viability Assay in HEK293 cells - 16 hour (AID 1224872)
In short: as §1

[6] = qHTS RealTime-Glo MT Cell Viability Assay in HepG2 cells - 8 hour (AID 1224873); note: nearly all actives have a fitted effect of over 55% in size
In short: as §3

[7] = A CellTox Green Cytotoxicity Assay to monitor cytotoxicity in HEK293 cells - 24 hour (AID 1224875); note: series mostly up to about 77 µM; nearly all actives have a fitted effect of over 45% in size
In short: as §2

[8] = qHTS RealTime-Glo MT Cell Viability Assay in HEK293 cells - 40 hour (AID 1224874); conditions: RealTime-Glo luminescence, active compounds read low; note: nearly all actives have a fitted effect of over 50% in size
In short: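 Real-time viability in HEK293: signal arises when living cells convert a prosubstrate for NanoLuc in the medium, so luminescence tracks viable cell number. Compound (23 nL, DMSO) added 5 h post-seeding; kinetic reads at 0–40 h, 37 C.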

[9] = A CellTox Green Cytotoxicity Assay to monitor cytotoxicity in HepG2 cells - 16 hour (AID 1224876); note: nearly all actives have a fitted effect of over 45% in size
In short: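 Cells and non-lytic dye reagent are dispensed together (600 HepG2 cells/well) and incubated 5 h before DMSO compound transfer. Kinetic fluorescence is then recorded in the same wells during 40 h at 37 C.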

[10] = A CellTox Green Cytotoxicity Assay to monitor cytotoxicity in HEK293 cells - 40 hour (AID 1224871); note: nearly all actives have a fitted effect of over 45% in size
In short: as §2
% is set by controls: 0 for no effect and ±100 for the full control effect.

O=C(O)CCC(=O)Nc1ccc(S(=O)(=O)Nc2nccs2)cc1
inactive: outcome [1] | outcome [2] | outcome [3] | outcome [4] | outcome [5] | outcome [6] | Potency [7]

CC(CC(=O)Cl)CC(C)(C)C (stereo not given)
inactive: outcome [1] | outcome [2] | outcome [3] | outcome [4] | outcome [5] | max response [8] 4.64% | Potency [7] | Potency [9]

C=COCCCCO
inactive: outcome [1] | outcome [2] | outcome [3] | outcome [4] | outcome [5] | outcome [6] | max response [8] -1.03% | Potency [7] | Potency [9]

Cc1ccc2cccnc2c1
inactive: outcome [1] | outcome [3] | outcome [4] | Potency [10] | outcome [5] | outcome [6] | max response [8] 20.7% | Potency [7] | Potency [9]

CC1(C)C(=O)C(C)(C)C1=O
inactive: outcome [1] | outcome [3] | outcome [4] | Potency [10] | outcome [5] | outcome [6] | max response [8] 6.04% | Potency [7] | Potency [9]

Cc1cc2c(cc1CC(=O)c1sccc1S(=O)(=O)Nc1onc(C)c1Cl)OCO2
inactive: outcome [1] | outcome [2] | outcome [3] | outcome [4] | outcome [5] | outcome [6] | max response [8] 6.15% | Potency [7] | Potency [9]

Cc1nc2ccc(Cl)cc2[nH]1
inactive: outcome [1] | outcome [3] | outcome [4] | Potency [10] | outcome [5] | outcome [6] | max response [8] 7.55% | Potency [7] | Potency [9]

CCN(CC)CC(=O)Oc1ccc(NC(C)=O)cc1
inactive: outcome [1] | outcome [3] | outcome [4] | Potency [10] | Potency [7] | Potency [9]

CC(CN1CC(=O)NC(=O)C1)N1CC(=O)NC(=O)C1 (stereo not given)
inactive: outcome [1] | outcome [3] | outcome [4] | Potency [10] | outcome [5] | outcome [6] | Potency [7] | Potency [9]

CCCCCCCCC1CO1 (stereo not given)
inactive: outcome [1] | outcome [3] | outcome [4] | Potency [10] | outcome [5] | outcome [6] | max response [8] -0.591% | Potency [7] | Potency [9]

CCO/C=C1\N=C(c2ccccc2)OC1=O
inactive: outcome [1] | outcome [3] | outcome [4] | Potency [10] | outcome [5] | max response [8] 18.4% | Potency [7] | Potency [9]

O=C1Nc2ccccc2C1=O
inactive: outcome [1] | outcome [3] | outcome [4] | Potency [10] | Potency [7] | Potency [9]

CC(C)OC(=O)C(C(=O)OC(C)C)=C1SC=CS1
inactive: outcome [1] | outcome [3] | outcome [4] | outcome [6] | Potency [7] | Potency [9]

Cc1ccc(OC(=O)CC(C)C)cc1
inactive: outcome [1] | outcome [3] | outcome [4] | outcome [5] | outcome [6] | max response [8] 3.9% | Potency [7] | Potency [9]

CCCCC(O)/C=C(C)/C=C/C=C/C(=O)N1CCCC1=O (stereo not given)
inactive: outcome [1] | outcome [3] | outcome [4] | Potency [10] | outcome [5] | outcome [6] | max response [8] 2.14% | Potency [7] | Potency [9]

CC(=O)c1ccc2ccc3ccccc3c2c1
inactive: outcome [1] | outcome [3] | outcome [4] | Potency [10] | outcome [6] | Potency [7] | Potency [9]

CNC(C)=O
inactive: outcome [1] | outcome [3] | outcome [4] | Potency [10] | outcome [5] | outcome [6] | max response [8] -0.0492% | Potency [7] | Potency [9]

CC[N+](C)(CC)CC
inactive: outcome [1] | outcome [3] | outcome [4] | outcome [5] | outcome [6] | max response [8] 13.2% | Potency [7] | Potency [9]

CCN1CCN(C(=O)N[C@@H](C(=O)N[C@@H]2C(=O)N3C(C(=O)O)=C(CSc4nnnn4C)CS[C@H]23)c2ccc(O)cc2)C(=O)C1=O
inactive: outcome [1] | outcome [3] | outcome [4] | outcome [5] | Potency [7] | Potency [9]

CC(C)(C)C(=O)NCCCC(=O)O
inactive: outcome [1] | outcome [3] | outcome [4] | outcome [5] | outcome [6] | max response [8] 5.71% | Potency [7] | Potency [9]

C/C=C/C(=O)CCCC
inactive: outcome [1] | outcome [3] | outcome [4] | Potency [10] | outcome [5] | outcome [6] | max response [8] 0.74% | Potency [7] | Potency [9]

C[C@@H](CN1CC(=O)NC(=O)C1)N1CC(=O)NC(=O)C1
inactive: outcome [1] | outcome [3] | outcome [4] | Potency [10] | outcome [5] | outcome [6] | max response [8] -3.41% | Potency [7] | Potency [9]

Cc1nnc(C(=O)NC(C)(C)c2nc(C(=O)NCc3ccc(F)cc3)c(O)c(=O)n2C)o1
inactive: outcome [1] | outcome [3] | outcome [4] | Potency [10] | outcome [5] | outcome [6] | max response [8] 21.7% | Potency [7] | Potency [9]

C=CCN(CC=C)CC=C
inactive: outcome [2] | outcome [3] | outcome [4] | Potency [10] | outcome [5] | outcome [6] | max response [8] 12.2% | Potency [7] | Potency [9]

CC(=O)Oc1ccc(C(C)=O)cc1
inactive: outcome [1] | outcome [3] | outcome [4] | Potency [10] | outcome [5] | outcome [6] | Potency [7] | Potency [9]

O=C(OOC(=O)c1ccccc1)c1ccccc1
inactive: outcome [1] | outcome [3] | outcome [4] | Potency [10] | Potency [7] | Potency [9]

CCc1ccc(CC)cc1
inactive: outcome [1] | outcome [3] | outcome [4] | outcome [5] | outcome [6] | max response [8] 4.78% | Potency [7] | Potency [9]

O=c1c(O)c(O)c1=O
inactive: outcome [1] | outcome [3] | outcome [4] | Potency [10] | outcome [5] | outcome [6] | max response [8] -0.875% | Potency [7] | Potency [9]
